The campaign covered roughly 5,500 compounds. About 2,000 (36%) were called active. About 18% were inconclusive and are not listed. Cut-off read from the data, not from the text of the source: active = normalized growth mostly below about 0.91 (no sharp cut-off); inconclusive = no clear call, values can overlap the other calls; inactive = mostly above about 0.92. Some of the results follow.
Assay: chemical genetic growth profiling, strain panel (AID 1159580);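 note: tested at 20 µM; growth read once vehicle control cultures reached saturation at 30 °C; 1 = growth at the plate median or of vehicle wells; lower values mean less growth of the strain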
Conditions: growth OD

Measured: normalized growth

C[C@H]1[C@H](C)CC[C@]2(C(=O)O)CC[C@]3(C)C(=CCC4[C@@]5(C)C[C@@H](O)[C@H](O)[C@@](C)(CO)C5[C@H](O)C[C@]43C)[C@H]12 (stereo partly drawn)
inactive: S. cerevisiae deletion strains, locus YJR066W, strain TOR1, hits give low values 0.909 | S. cerevisiae deletion strains, locus YKL160W, strain elf1, hits give low values 0.958 | S. cerevisiae deletion strains, locus YKR026C, strain gcn3, hits give low values 0.962 | S. cerevisiae deletion strains, locus YKR091W, strain srl3, hits give low values 0.965 | S. cerevisiae deletion strains, locus YLL001W, strain dnm1, hits give low values 0.964 | S. cerevisiae deletion strains, locus YLL026W, hits give low values 0.97 | S. cerevisiae deletion strains, locus YLL041C, strain sdh2, hits give low values 0.966 | S. cerevisiae deletion strains, locus YLR027C, strain aat2, hits give low values 0.96 | S. cerevisiae deletion strains, locus YLR039C, strain RIC1, hits give low values 0.799 | S. cerevisiae deletion strains, locus YLR058C, strain SHM2, hits give low values 0.993 | S. cerevisiae deletion strains, locus YLR102C, strain apc9, hits give low values 0.976 | S. cerevisiae deletion strains, locus YLR221C, strain rsa3, hits give low values 0.922 | S. cerevisiae deletion strains, locus YLR258W, strain gsy2, hits give low values 0.968 | S. cerevisiae deletion strains, locus YLR262C, strain YPT6 (second series), hits give low values 0.919 | S. cerevisiae deletion strains, locus YLR262C, strain YPT6, hits give low values 0.872 | S. cerevisiae deletion strains, locus YLR268W, strain sec22, hits give low values 0.932 | S. cerevisiae deletion strains, locus YLR320W, strain mms22, hits give low values 0.928 | S. cerevisiae deletion strains, locus YLR330W, strain CHS5, hits give low values 0.958 | S. cerevisiae deletion strains, locus YLR342W, strain FKS1 (second series), hits give low values 0.915 | S. cerevisiae deletion strains, locus YLR342W, strain FKS1, hits give low values 0.982 | S. cerevisiae deletion strains, locus YLR357W, strain rsc2, hits give low values 0.921 | S. cerevisiae deletion strains, locus YLR370C, strain arc18, hits give low values 0.967 | S. cerevisiae deletion strains, locus YLR371W, strain rom2, hits give low values 0.921 | S. cerevisiae deletion strains, locus YLR384C, strain iki3, hits give low values 0.964 | S. cerevisiae deletion strains, locus YLR418C, strain cdc73, hits give low values 0.901 | S. cerevisiae deletion strains, locus YML016C, strain PPZ1, hits give low values 0.99 | S. cerevisiae deletion strains, locus YML032C, strain rad52, hits give low values 0.959 | S. cerevisiae deletion strains, locus YML120C, strain ndi1, hits give low values 0.951 | S. cerevisiae deletion strains, locus YML124C, strain tub3, hits give low values 0.963 | S. cerevisiae deletion strains, locus YMR058W, strain fet3, hits give low values 0.972 | S. cerevisiae deletion strains, locus YMR078C, strain ctf18, hits give low values 0.979 | S. cerevisiae deletion strains, locus YMR125W, strain sto1, hits give low values 0.966 | S. cerevisiae deletion strains, locus YMR129W, hits give low values 0.962 | S. cerevisiae deletion strains, locus YMR205C, strain PFK2, hits give low values 0.909 | S. cerevisiae deletion strains, locus YMR223W, strain ubp8, hits give low values 0.905 | S. cerevisiae deletion strains, locus YMR231W, strain pep5, hits give low values 0.978 | S. cerevisiae deletion strains, locus YMR307W, strain GAS1, hits give low values 0.6 | S. cerevisiae deletion strains, locus YNL067W, strain RPL9B, hits give low values 0.942 | S. cerevisiae deletion strains, locus YNL071W, strain lat1, hits give low values 0.973 | S. cerevisiae deletion strains, locus YNL183C, strain NPR1, hits give low values 0.905 | S. cerevisiae deletion strains, locus YNL209W, strain ssb2, hits give low values 0.961 | S. cerevisiae deletion strains, locus YNL233W, strain BNI4, hits give low values 0.927 | S. cerevisiae deletion strains, locus YNL248C, strain rpa49, hits give low values 0.964 | S. cerevisiae deletion strains, locus YNL250W, strain rad50, hits give low values 0.98 | S. cerevisiae deletion strains, locus YNL307C, strain MCK1, hits give low values 0.994 | S. cerevisiae deletion strains, locus YNL322C, strain KRE1 (second series), hits give low values 0.98 | S. cerevisiae deletion strains, locus YNL322C, strain KRE1, hits give low values 0.984 | S. cerevisiae deletion strains, locus YNR049C, strain mso1, hits give low values 0.987 | S. cerevisiae deletion strains, locus YOL006C, strain TOP1, hits give low values 0.915 | S. cerevisiae deletion strains, locus YOL012C, strain htz1 0.605 | S. cerevisiae deletion strains, locus YOL147C, strain pex11, hits give low values 0.985 | S. cerevisiae deletion strains, locus YOR001W, strain rrp6, hits give low values 0.907 | S. cerevisiae deletion strains, locus YOR061W, strain CKA2, hits give low values 0.994 | S. cerevisiae deletion strains, locus YOR069W, strain VPS5, hits give low values 0.998 | S. cerevisiae deletion strains, locus YOR070C, strain gyp1, hits give low values 0.966 | S. cerevisiae deletion strains, locus YOR080W, strain dia2, hits give low values 0.967 | S. cerevisiae deletion strains, locus YOR083W, strain WHI5, hits give low values 0.954 | S. cerevisiae deletion strains, locus YOR106W, strain vam3, hits give low values 0.972 | S. cerevisiae deletion strains, locus YOR136W, strain idh2, hits give low values 0.931 | S. cerevisiae deletion strains, locus YOR144C, strain elg1, hits give low values 0.958 | S. cerevisiae deletion strains, locus YOR184W, strain ser1, hits give low values 0.946 | S. cerevisiae deletion strains, locus YOR231W, strain MKK1, hits give low values 0.982 | S. cerevisiae deletion strains, locus YOR265W, strain rbl2, hits give low values 0.98 | S. cerevisiae deletion strains, locus YOR270C, strain vph1, hits give low values 0.851 | S. cerevisiae deletion strains, locus YOR290C, strain snf2, hits give low values 0.971 | S. cerevisiae deletion strains, locus YOR316C, strain cot1, hits give low values 0.962 | S. cerevisiae deletion strains, locus YPL051W, strain arl3, hits give low values 0.959 | S. cerevisiae deletion strains, locus YPL055C, strain LGE1, hits give low values 0.938 | S. cerevisiae deletion strains, locus YPL078C, strain atp4, hits give low values 0.984 | S. cerevisiae deletion strains, locus YPL106C, strain sse1, hits give low values 0.895 | S. cerevisiae deletion strains, locus YPL240C, strain hsp82, hits give low values 0.953 | S. cerevisiae deletion strains, locus YPL241C, strain CIN2, hits give low values 1 | S. cerevisiae deletion strains, locus YPL256C, strain CLN2, hits give low values 0.958 | S. cerevisiae deletion strains, locus YPR119W, strain clb2, hits give low values 0.978 | S. cerevisiae deletion strains, locus YPR141C, strain kar3, hits give low values 0.974 | S. cerevisiae deletion strains, locus YPR163C, strain tif3, hits give low values 0.969 | S. cerevisiae deletion strains, locus YPR167C, strain met16, hits give low values 0.974 | S. cerevisiae deletion strains, strain wtn01, hits give low values 0.94 | S. cerevisiae strains, strain wild type, hits give low values 0.961
active: S. cerevisiae deletion strains, locus YKL009W, strain mrt4, hits give low values 1.55 [resistant] | S. cerevisiae deletion strains, locus YKL068W, hits give low values 1.23 [resistant] | S. cerevisiae deletion strains, locus YKL085W, strain MDH1 (second series), hits give low values 1.3 [resistant] | S. cerevisiae deletion strains, locus YKL085W, strain MDH1, hits give low values 1.3 [resistant] | S. cerevisiae deletion strains, locus YKR001C, strain vps1, hits give low values 0.855 | S. cerevisiae deletion strains, locus YLR113W, strain HOG1, hits give low values 0.673 | S. cerevisiae deletion strains, locus YNL271C, strain bni1, hits give low values 0.907 | S. cerevisiae deletion strains, locus YNL298W, strain CLA4, hits give low values 0.869 | S. cerevisiae deletion strains, locus YNR052C, strain pop2, hits give low values 0.914
